# Screening data deposited in PubChem BioAssay by several laboratories.
# esBAF inh: Bmi1 luciferase reporter increase in mESCs, primary screen, esBAF inhibitor project, mouse ES cells, Bmi1 luciferase knock-in, single point. 24 h; 100% = twice the neutral-well signal. reporter increase, % at 12.5 µM. 350,000 tested, 2% active; in the data active means activation above about 40%;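 further: 0% = median of the plate's neutral control wells and 100% = double that signal; a rise in the Bmi1 reporter signal indicates esBAF inhibition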
# DAX1 inh: DAX1 (NR0B1) inhibitors on StAR promoter, primary screen, cell-based, luminescence, SF-1 (NR5A1), full-length DAX-1. inhibition, % at 6.8 µM. 370,000 tested, 1.1% active. HEK293T StAR-luciferase reporter, SF-1/DAX-1 repression relief;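 active means inhibition above the mean over all tested compounds plus 3 SD, cut at about 3.6% in these data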;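 further: 0% = DAX-1 cells with DMSO and 100% = cells lacking DAX-1 with DMSO; higher inhibition means more luminescence from relief of DAX-1 repression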
# hcDAF-12 act: H. contortus DAF-12 nuclear receptor activators, primary screen, cell-based, luminescence, HEK293, lit1-tk-luc reporter; 370,000 tested, 1.4% active; activation, % at 6.8 µM; HEK293 hcDAF-12 lit1-tk-luc reporter; 0% DMSO, 100% Δ7-dafachronic acid; AID 652067, 2013;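 active means activation above the mean of all tested compounds plus 3 SD, cut at about 5.5% in these data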;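 further: 100% = response to 3 µM Δ7-dafachronic acid high control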
# ssDAF-12 act: S. stercoralis DAF-12 nuclear receptor activators, primary screen, cell-based, luminescence, HEK293, GRIP1 co-expression, lit1-tk-luc; HEK293 ssDAF-12/GRIP1 lit1-tk-luc reporter; % of 3 µM dafachronic acid response; Nuclear hormone receptor DAF-12 (Strongyloides stercoralis); 370,000 tested, 1% active; activation, % at 6.8 µM; AID 652126, 2013;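 active means activation above the mean over all tested compounds plus 3 SD, cut at about 0.9% in these data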;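 further: 0% = DMSO-only wells and 100% = 3 µM delta7-dafachronic acid wells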
# hgDAF12 agonist: H. glycines DAF-12 receptor agonists, primary screen, cell-based, luminescence, HEK293, GAL4 fusion, UAS-luciferase | activation, % at 6.8 µM | HEK293 GAL4-hgDAF12 UAS-luciferase reporter, agonist luminescence; normalized to butyrate control | 370,000 tested, 1.8% active | AID 687014, 2013 | Nuclear hormone receptor DAF-12 (Heterodera glycines), GAL4 fusion;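 active means activation above a cutoff set at the mean of all screened compounds plus 3 SD, cut at about 10% in these data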;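 further: 0% = DMSO wells and 100% = sodium butyrate wells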
# Wnt act: Wnt/beta-catenin pathway activators, primary screen, cell-based, plate reader, single point; 300,000 tested, 1.2% active; activation, % at 9.35 µM; Wnt/beta-catenin reporter cell assay, activator; in the data active means activation above about 30%, passing the limit was not always enough;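 further: 0% = neutral control wells and 100% = positive control wells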
# DAX1 conf: DAX1 (NR0B1) inhibitors relieving SF-1 repression, confirmation, cell-based, luminescence, HEK293T, full-length DAX-1, SF-1 activated StAR promoter | shares compounds with DAX1 inh | HEK293T StAR-promoter luciferase reporter, SF-1/DAX-1 repression | inhibition, % at 6.8 µM | 2,400 tested, 87% active;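 active means inhibition above the average of every tested compound plus 3 SD, cut at about 3.8% in these data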;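 further: 0% = DAX-1 cells with DMSO and 100% = no DAX-1 control cells with DMSO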
# Target sequence (P51843 whole entry, looked up): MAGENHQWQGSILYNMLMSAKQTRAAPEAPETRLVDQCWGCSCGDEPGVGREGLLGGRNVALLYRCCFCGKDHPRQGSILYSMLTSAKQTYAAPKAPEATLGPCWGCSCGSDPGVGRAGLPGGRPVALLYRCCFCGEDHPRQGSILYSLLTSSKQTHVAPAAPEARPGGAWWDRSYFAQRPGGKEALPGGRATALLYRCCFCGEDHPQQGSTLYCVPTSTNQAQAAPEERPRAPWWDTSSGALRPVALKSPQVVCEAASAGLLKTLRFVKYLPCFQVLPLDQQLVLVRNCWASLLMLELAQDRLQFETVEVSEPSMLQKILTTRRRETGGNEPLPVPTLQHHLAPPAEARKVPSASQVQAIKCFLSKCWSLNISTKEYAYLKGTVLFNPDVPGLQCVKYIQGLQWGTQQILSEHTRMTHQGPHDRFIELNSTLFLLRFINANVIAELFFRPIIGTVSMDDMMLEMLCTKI
# SF1 AF2mut Luc: StAR reporter signal changes without DAX1, counter-screen for DAX1 inhibitor project, cell-based, luminescence, AF-2 mutant SF-1, transactivation. shares compounds with DAX1 inh. HEK293 StAR-luciferase, SF-1 AF2 mutant. inhibition, % at 6.8 µM. 2,400 tested, 78% active. AID 652136, 2013;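 active means inhibition above the mean of all tested compounds plus 3 SD, cut at about 3% in these data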;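 further: 0% = DAX-1 transfected cells with DMSO and 100% = cells without DAX-1 with DMSO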
# LXRb hcDAF ctr: LXR agonists, Gal4 luciferase reporter, confirmation, counter-screen for hcDAF-12 agonist project, cell-based, luminescence, HEK293, H. contortus campaign | shares compounds with hcDAF-12 act | HEK293 Gal4-LXR tk-luc reporter, 24 h; normalized: DMSO 0%, positive control 100% | activation, % at 6.8 µM | 3,400 tested, under 10 active | AID 743027, 2013;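 active means mean percent activation of the reporter above a cutoff set as the average over tested compounds plus their standard deviation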
# hcDAF12 conf: H. contortus DAF-12 receptor agonists, confirmation, cell-based, luminescence, HEK293, lit1-tk-luc, triplicate; shares compounds with hcDAF-12 act; HEK293 hcDAF-12 lit1-tk-luc reporter; % of Δ7-dafachronic acid response; activation, % at 6.8 µM; 3,400 tested, 61% active; AID 743032, 2013;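 active means mean activation across triplicate tests above the threshold derived from the earlier primary screen, cut at about 5.5% in these data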;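 further: 0% = DMSO only wells and 100% = 3 µM Δ7-dafachronic acid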
# hgDAF12 conf: H. glycines DAF-12 receptor agonists, confirmation, cell-based, luminescence, HEK293, GAL4-LBD fusion; shares compounds with hgDAF12 agonist; HEK293 GAL4-hgDAF12 luciferase reporter, agonist mode; percent of butyrate response; activation, % at 6.8 µM; 3,300 tested, 80% active;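 active means mean activation over triplicate wells above the hit cutoff derived from the earlier primary screen, cut at about 11% in these data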;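 further: 0% = DMSO low control and 100% = 2 mM sodium butyrate high control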
# LXRb DAF12 ctr: LXR agonists, Gal4 luciferase reporter, confirmation, counter-screen for hgDAF-12 agonist project, cell-based, luminescence, HEK293, H. glycines campaign; shares compounds with hgDAF12 agonist; 24 h; activation, % at 6.8 µM; 3,300 tested, under 10 active;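 active means mean activation of the triplicate above a set limit carried over from the primary screen, none filed active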
# * marks the source's active call; other numbers are inactive results; x = no result shown. A selection: hits, their analogues and other compounds. The true share with any hit is near 4.2%.
SMILES,esBAF inh,DAX1 inh,hcDAF-12 act,ssDAF-12 act,hgDAF12 agonist,Wnt act,DAX1 conf,SF1 AF2mut Luc,LXRb hcDAF ctr,hcDAF12 conf,hgDAF12 conf,LXRb DAF12 ctr
C[C@@H]1CN([C@H](C)CO)S(=O)(=O)c2ccc(Br)cc2O[C@H]1CN(C)Cc1ccccc1,-4.4,x,x,x,x,x,x,x,x,x,x,x
CCn1cnc2cc(NCc3nc4ccccc4n3C)ccc21,16.6,5.9*,14.8*,1.1*,18.4*,0.0,10.3*,4.8*,1.4,7.5*,12.7*,0.9
CCCCOC(=O)c1ccc(NC(=O)c2cnccn2)cc1,33.3,0.1,-1.6,-0.9,4.3,x,x,x,x,x,x,x
O=C(CSc1nnc(NC(=O)c2ccc(F)cc2)s1)NCc1ccco1,x,6.5*,-0.4,-0.1,13.9*,22.7,9.3*,5.1*,x,x,12.2*,0.5
N#C/C(=N\Nc1ccc(Cl)cc1)C(=N)N1CCCCCC1,x,7.6*,4.5,0.1,17.9*,-1.5,21.5*,8.8*,x,x,24.4*,1.2
Cc1noc(C)c1NC(=O)N[C@@H]1C=C[C@H](CC(=O)Nc2ccccc2)O[C@H]1CO,2.1,x,x,x,x,x,x,x,x,x,x,x
CCCNC(=O)N1C[C@@H](C)[C@@H](OC)CN(C)C(=O)c2ccc(NC(=O)CCC)cc2OC[C@@H]1C,-1.2,x,x,x,x,x,x,x,x,x,x,x
COc1ccc(/C=C(\C#N)C(=O)Nc2ccccn2)cc1,3.3,-0.2,0.3,-1.4,0.1,-3.4,x,x,x,x,x,x
COc1cccc(N=c2oc3ccc(OC)cc3cc2-c2nc3ccccc3[nH]2)c1,7.8,4.7*,15.4*,3.6*,16.1*,20.3,-1.1,-2.0,0.1,6.3*,6.7,0.4
CCNC(=S)NNC(=O)c1cc(-c2ccc(OC)cc2)nc2ccccc12,-19.8,5.5*,4.8,0.6,18.3*,x,15.1*,8.8*,x,x,17.7*,1.1
C[C@H]1CN([C@@H](C)CO)C(=O)CCCn2cc(nn2)CO[C@H]1CN(C)Cc1ccc2c(c1)OCCO2,-5.1,x,x,x,x,x,x,x,x,x,x,x
CCOC(=O)c1ccc(Nc2ccc(C(C)=O)cc2)cc1,76.2*,9.0*,7.7*,1.3*,21.1*,13.4,7.0*,5.7*,1.4,10.2*,18.7*,0.6
